Compounds without any hit were thinned out: in the full panel of roughly 83,000, 20% have a hit.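 Cells were grown in 96-well plates and exposed to the test compound at a single concentration for 48 hours; results are reported as percent growth, with values below 10 considered active.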 Unmarked numbers belong to inactive results. The source made the active and inactive calls.
Experiments:
Experiment in all cases: NCI-60 one-dose screen, 48 h (100 = growth as untreated, 0 = no growth, -100 = all killed)
NCI-H23 lung = settings: 10 µM unless noted
NCI-H226 lung = settings: 10 µM unless noted
NCI-H322M lung = settings: 10 µM unless noted
HOP-62 NSCLC = settings: 10 µM unless noted
NCI-H460 lung = settings: 10 µM unless noted
HOP-92 NSCLC = settings: 10 µM
A549/ATCC NSCLC = settings: 10 µM unless noted
786-0 renal = settings: 10 µM unless noted
DU-145 prostate = settings: 10 µM unless noted
K-562 leukemia = settings: 10 µM unless noted
MALME-3M melanoma = settings: 10 µM unless noted
MDA-MB-231 breast = settings: 10 µM unless noted
RXF 393 renal = settings: 10 µM unless noted
SF-268 CNS = settings: 10 µM unless noted
SF-295 CNS = settings: 10 µM unless noted
SF-539 CNS = settings: 10 µM unless noted
UACC-257 melanoma = settings: 10 µM unless noted
M14 melanoma = settings: 10 µM unless noted
NCI-H522 lung = settings: 10 µM unless noted
COLO 205 colon = settings: 10 µM unless noted

Structure (SMILES)	growth (NCI-H23 lung)	growth (NCI-H226 lung)	growth (NCI-H322M lung) [%]	growth (HOP-62 NSCLC) [%]	growth (NCI-H460 lung)	growth (HOP-92 NSCLC) [%]	growth (A549/ATCC NSCLC)	growth (786-0 renal)	growth (DU-145 prostate)	growth (K-562 leukemia)	growth (MALME-3M melanoma)	growth (MDA-MB-231 breast)	growth (RXF 393 renal)	growth (SF-268 CNS) [%]	growth (SF-295 CNS)	growth (SF-539 CNS)	growth (UACC-257 melanoma) [%]	growth (M14 melanoma)	growth (NCI-H522 lung)	growth (COLO 205 colon)
CCc1cccc(NC(=O)CNc2cc(S(=O)(=O)N(C)C)cc(C)c2C)c1	81.4%	77%	105	73.8	102%	72	85.2%	85.2%	80.3%	85%	106%	78%	37.7%	75	91.6%	90.7%	101	100%	–	–
COc1ccc(N2CCN(C3=C(Cl)C(=O)C(C)=C(C)C3=O)CC2)cc1	106%	99.2%	106	91.5	104%	–	108%	118%	108%	83.1%	110%	88.2%	153%	105	108%	105%	102	–	92.3%	125%
CC(=O)c1cc(C(=O)N2c3ccccc3Sc3ccccc32)n2ccc3ccccc3c12	62.8%	45.4%	61.8	42.4	30%	–	50.3%	38.4%	53%	20.1%	49.6%	76.7%	31.7%	54.1	18.8%	29.5%	57.4	33.1%	-38% (active)	36.3%
COc1cccc2c1CN(C(=O)c1ccc(O)c(C(=O)N3Cc4ccc(OCCC[P+](c5ccccc5)(c5ccccc5)c5ccccc5)cc4C3)c1)C2	75.4%	86.9%	99.1	102	61.4%	–	101%	103%	89.1%	22.6%	70.8%	86.9%	104%	80.5	76.3%	64.4%	44.8	89.3%	78%	54%
CNC(=O)c1cc(-c2ccc(NC(=S)Nc3cc(C(F)(F)F)cc(C(F)(F)F)c3)cc2)nc2cccnc12	93.7%	87.8%	111	79.2	92.1%	76.8	–	89.3%	84.9%	94.9%	99.2%	88.7%	41.1%	88.2	89.9%	92.1%	102	98.5%	–	110%
Nc1nc(Nc2ccccc2SSc2ccccc2Nc2nc(N)nc(-c3ccc4ccccc4c3)n2)nc(-c2ccc3ccccc3c2)n1	49.9%	59%	91.7	28.8	61.1%	92.4	2.94% (active)	82.6%	60.7%	69.7%	93.1%	60.9%	79.5%	74.9	67.7%	99%	112	95%	–	–
O=S(=O)(NCCCNc1nccc(-c2[nH]c(-c3ccccc3)nc2-c2ccc(Cl)c(O)c2)n1)c1ccc(Br)cc1	46.1%	38.3%	58.4	46.7	22.3%	–	30.2%	53.4%	47.7%	18.9%	2.55% (active)	43.4%	-6.2% (active)	37.9	2.98% (active)	46.7%	16.7	–	26.6%	81.3%
CCCn1cnc2c(c1=N)C(c1ccc(OC)cc1)c1sc3c(C)cccc3c1O2 (configuration not stated)	23.1%	63.8%	45.3	43.6	6.21% (active)	–	29.2%	31.1%	19.1%	13%	57.8%	27.4%	-5.55% (active)	39	-6.82% (active)	-21.6% (active)	86.7	2.53% (active)	-3.75% (active)	7.69% (active)
COc1ccc([C@H]2[C@H](O)C(=O)N2c2cc(OC)c(OC)c(OC)c2)cc1F	22.2%	32.6%	50.8	23.7	4.56% (active)	–	18.5%	12%	14.6%	8.75% (active)	65.9%	24.5%	27%	37.4	8.48% (active)	-5.31% (active)	57.7	2.83% (active)	-56% (active)	-79.1% (active)
CN(Cc1ccccc1)S(=O)(=O)/N=C1\NC(=O)NC1=C(Cl)Cl	66.1%	91.7%	95.1	40.8	17.9%	–	99.4%	22.4%	25.7%	1.09% (active)	-19.9% (active)	-2.3% (active)	55.1%	56.1	98.9%	0.38% (active)	68.2	–	-21.5% (active)	-26.1% (active)
O=C(CSc1nc2ccccc2c(=O)n1-c1ccccc1)Nc1cccc(C(=O)/C=C/c2ccccc2)c1	102%	83.1%	102	99	91.6%	–	80.1%	98.5%	94.8%	70.1%	101%	94.3%	83.1%	94.8	98%	98.8%	99.8	97.5%	92%	106%
c1cc(-c2nc3ccc4[nH]ncc4c3c3c2CCCC3)[nH]n1	54.8%	74.9%	76.6	68.6	38.8%	–	48.1%	64.7%	63%	64%	87.7%	89.2%	38%	71.4	67.5%	54.1%	91.1	39.7%	30.9%	54.1%
Cc1occc1-c1nc2s/c(=C/c3ccc(-c4cc(C(F)(F)F)ccc4Cl)o3)c(=O)n2n1	104%	98.1%	101	116	109%	–	102%	103%	103%	105%	98.5%	104%	108%	97.2	99.7%	103%	105	97.1%	98.2%	112%
c1cn2c(ccc3nc(-c4cn[nH]c4)c4c(c32)CCCC4)n1	69.2%	73.6%	75.8	71.8	43.9%	–	62.5%	55.3%	52%	85.6%	29%	77.1%	43.6%	77.5	42.6%	63.9%	63.5	32.1%	62.8%	95.5%
COc1ccc([C@@H]2[C@@H](O)C(=O)N2c2cc(OC)c(OC)c(OC)c2)cc1F	15.9%	36.9%	52.4	28.3	2.68% (active)	–	20.2%	10%	12.3%	8.16% (active)	64.1%	21.3%	24.9%	32	5.85% (active)	-0.902% (active)	58.6	3.94% (active)	-49.6% (active)	-79.8% (active)
Cn1cc(-c2nnc(N)nc2-c2c[nH]c3ccc(F)cc23)c2cc(F)ccc21	83%	91.6%	74	58.7	30.9%	–	82.2%	90%	88.2%	48.6%	77.7%	78.3%	98.7%	74.4	59.4%	95.4%	121	73.3%	57.5%	84.2%
COc1ccc(-c2nc3cc(Cl)c(Cl)cc3n2CC(=O)N=Nc2c(O)[nH]c3ccc(OC)cc23)cc1	38.7%	-38.3% (active)	80.4	43.2	56.1%	–	59.8%	82.5%	5.81% (active)	49.2%	41.2%	52%	-29.8% (active)	78.3	66.5%	47.2%	87.9	56.8%	69.3%	31.9%
CC(C)(C)c1ccc(-c2nnc(-c3nc4ccccc4nc3Cl)o2)cc1	90.9%	86.5%	92.9	11.1	88.1%	–	102%	105%	86.2%	65.9%	101%	90.5%	88.4%	42	103%	93.8%	61.9	93.1%	99.1%	104%
CCOc1ccc(C(=O)Nc2ncc(Cc3ccc(F)cc3)s2)cc1	28.4%	40.1%	55.3	33.7	7.15% (active)	–	33.6%	39.3%	28.8%	9.95% (active)	63.6%	36%	1.11% (active)	53.6	4.39% (active)	1.96% (active)	77.7	15.4%	10.8%	-21.9% (active)
Cc1ccc(S(=O)(=O)NCCNc2nc(Nc3ccc(N4CCN(C)CC4)cc3)nc3ccsc23)cc1	100%	104%	110	112	96.4%	–	93.8%	91.3%	102%	0.196% (active)	117%	109%	70%	74.9	98.2%	94.9%	107	106%	109%	113%
CCOC(=O)c1c(Nc2ccccc2)nn2c(-c3ccc(OC)cc3)ccnc12	86%	93.5%	87.1	95.3	93.5%	–	88.7%	64.5%	90.8%	45.3%	87.6%	79.4%	-2.68% (active)	101	89.5%	83.8%	110	96%	88.1%	99.9%
CNCc1cccc2c1OCCCCCCC(C)(O)CC(C)(C)S(=O)(=O)c1ccc(cc1)-c1cnc(N)c(n1)C(=O)N2 (configuration not stated)	9.01% (active)	43.5%	46.2	59.2	-56.3% (active)	–	11.4%	-11.9% (active)	9.36% (active)	-29.3% (active)	-58.7% (active)	-6.41% (active)	-90.7% (active)	13.2	10.9%	-72% (active)	18.1	-88.9% (active)	-66.8% (active)	-48.2% (active)

— PubChem BioAssay (NCI)
